Inconclusive results are not listed. The source made the active and inactive calls. The calls were made as follows: active = hit-call score of the fitted dose curve at least 0.9, where 1 is the maximum; inconclusive = response in the unintended direction; inactive = score below 0.9.
Tests used:
[1] = ATG_XTT_Cytotoxicity: Cytotoxicity Assessment in the Attagene TRANS-FACTORIAL HepG2 Assay (AID 2283584)
How it was run: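 Transfect HepG2 with GAL4-UAS reporter units, dose compound, incubate 24 h, then measure viable cell number by XTT. Fit concentration response against DMSO baseline.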

[2] = TOX21_p53_BLA_p2_viability: Viability Assessment in the Tox21 HCT-116 p53 Agonism Beta-lactamase Assay, Phase 2 (AID 2283591);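 also: compound exposure lasted 16 h at 37 °C; actives lower the ATP signal meaning cytotoxicity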
How it was run: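 HCT116 p53-bla cells, 4000/well, dosed after 5 h plating (217-fold dilution of DMSO stocks) and incubated 16 h at 37C. Viability taken as cellular ATP by CellTiter-Glo luminescence after 30 min RT; signal loss marks cytotoxicity.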

[3] = TOX21_p53_BLA_p3_viability: Viability Assessment in the Tox21 HCT-116 p53 Agonism Beta-lactamase Assay, Phase 3 (AID 2283593);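 also: cells exposed to compound for 16 h before reading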
How it was run: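 HCT116 cells, 4000/well, dosed 5 h after plating by pin transfer (217-fold dilution from DMSO stock) and incubated 16 h at 37C, 5% CO2. Viability read as ATP luminescence with CellTiter-Glo after 30 min at room temperature.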

[4] = molecular target: Cellular tumor antigen p53 (Homo sapiens) (UniProt P04637); assay: TOX21_p53_BLA_p3_ratio: Tox21 HCT-116 p53 Agonism Beta-lactamase Assay, Ratio, Phase 3 (AID 2283596)
How it was run: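 Cells were seeded at 4000/well, rested 5 h at 37C, then dosed with DMSO compound solutions (217-fold dilution) for 16 h. CCF4-AM substrate was loaded for 2 h at room temperature, and the 460/530 nm emission ratio was fitted for gain of signal versus DMSO.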

[5] = TOX21_p53_BLA_p4_viability: Viability Assessment in the Tox21 HCT-116 p53 Agonism Beta-lactamase Assay, Phase 4 (AID 2283597);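 also: hits lower the luminescence signal meaning cytotoxicity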
How it was run: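 Viability is taken as cellular ATP: after 16 h compound exposure of HCT116 cells and a 2 h room-temperature CCF4-AM substrate step, CellTiter-Glo reagent is added and luminescence is measured 30 min later.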

[6] = molecular target: Cellular tumor antigen p53 (Homo sapiens) (UniProt P04637); assay: TOX21_p53_BLA_p5_ratio: Tox21 HCT-116 p53 Agonism Beta-lactamase Assay, Ratio, Phase 5 (AID 2283599)
How it was run: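 HCT-116 p53-bla cells (4000/well) plated 5 h, dosed with compound (217-fold DMSO dilution) for 16 h at 37 C; CCF4-AM substrate 2 h at room temperature. Activity is the 460/530 nm emission ratio (405 nm excitation), fitted in gain-of-signal direction versus DMSO.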

[7] = molecular target: Cellular tumor antigen p53 (Homo sapiens) (UniProt P04637); assay: TOX21_p53_BLA_p4_ratio: Tox21 HCT-116 p53 Agonism Beta-lactamase Assay, Ratio, Phase 4 (AID 2283601)
How it was run: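 HCT-116 p53 beta-lactamase reporter cells (4000/well) preincubated 5 h, then compound (217-fold dilution of DMSO stock) for 16 h at 37C. CCF4-AM substrate added 2 h at room temperature; 460/530 nm emission ratio fitted upward versus DMSO.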

[8] = molecular target: Cellular tumor antigen p53 (Homo sapiens) (UniProt P04637); assay: TOX21_p53_BLA_p2_ratio: Tox21 HCT-116 p53 Agonism Beta-lactamase Assay, Ratio, Phase 2 (AID 2283592)
How it was run: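 Cleaved-to-uncleaved substrate ratio (460 vs 530 nm) measured in HCT116 cells with an inducible beta-lactamase reporter linked to p53 activity. Compounds incubated 16 h at 37C before 2 h room-temperature CCF4-AM loading.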

[9] = TOX21_p53_BLA_p5_viability: Viability Assessment in the Tox21 HCT-116 p53 Agonism Beta-lactamase Assay, Phase 5 (AID 2283600)
How it was run: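 Viability is taken from cellular ATP content, measured by luciferase luminescence in the same wells after the beta-lactamase ratio read. Cells are seeded at 4000 per well and exposed to DMSO-dissolved compounds, diluted 217-fold, for 16 h.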

Measured: outcome

Chain of Cellular tumor antigen p53 (Homo sapiens) (P04637 whole entry, looked up): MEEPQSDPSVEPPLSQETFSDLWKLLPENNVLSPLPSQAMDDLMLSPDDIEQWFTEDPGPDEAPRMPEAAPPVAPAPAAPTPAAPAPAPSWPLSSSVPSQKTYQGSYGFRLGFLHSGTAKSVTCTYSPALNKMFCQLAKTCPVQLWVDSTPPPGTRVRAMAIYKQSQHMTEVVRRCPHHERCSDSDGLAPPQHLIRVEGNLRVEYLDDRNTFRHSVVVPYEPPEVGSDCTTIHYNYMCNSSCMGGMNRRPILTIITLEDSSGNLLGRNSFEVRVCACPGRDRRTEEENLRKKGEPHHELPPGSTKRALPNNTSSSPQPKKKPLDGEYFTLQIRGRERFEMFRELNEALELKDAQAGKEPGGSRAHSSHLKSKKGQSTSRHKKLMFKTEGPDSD

C=C(C)[C@@H]1CC=C(C)CC1
inactive: [1] | [2] | [3] | [4] | [5] | [6] | [7]

CC(C)(O)Cc1ccccc1
inactive: [1] | [8] | [3] | [4] | [5] | [6]

CCCCCC[C@@H](O)C/C=C\CCCCCCCC(=O)OCC(O)CO (stereo partly drawn)
inactive: [1] | [8] | [3] | [4] | [5] | [7]

CCCCCCCCCC(C)=O
inactive: [1] | [2] | [8] | [6]

CCCCOCCOCCOC(C)=O
inactive: [1] | [8] | [3] | [4] | [5] | [6] | [7]

CCCCCCCCCCCCC
inactive: [1] | [2] | [4] | [6] | [9] | [7]

O=C(OCCc1ccccc1)c1ccccc1
inactive: [1] | [8] | [4] | [5] | [6] | [7]

C=Cc1ccc(OC(C)=O)cc1
inactive: [1] | [8] | [3] | [4] | [6] | [9]

CC1=CCC(C(C)C)C=C1 (stereo not drawn)
inactive: [1] | [2] | [3]

O=C(C=Cc1ccccc1)OCCc1ccccc1
inactive: [1] | [8] | [3] | [4] | [9] | [7]

CC(CC=O)CC(C)(C)C (stereo not drawn)
inactive: [1] | [2] | [4] | [5] | [7]

CC(CCC(=O)O)(c1ccc(O)cc1)c1ccc(O)cc1
inactive: [1] | [8] | [3] | [4] | [5] | [6] | [9] | [7]

Nc1ccc(C(=O)OCCCOC(=O)c2ccc(N)cc2)cc1
inactive: [1] | [2] | [3] | [5] | [6]

C=CC(=O)OCC(C)OCC(C)OCC(C)OC(=O)C=C (stereo not drawn)
inactive: [1] | [8] | [3] | [4] | [6] | [7]

CCOC(=O)c1ccc(C)cc1
inactive: [1] | [2] | [3] | [4] | [7]

CC(=O)OCC=C(C)C
inactive: [1] | [8] | [4] | [5] | [6] | [9] | [7]

Cc1ccc(S(=O)(=O)N=C=O)cc1
inactive: [1] | [2] | [3] | [4] | [6] | [9] | [7]

CC(=O)OCCc1ccccc1
inactive: [1] | [2] | [3] | [5] | [6] | [9] | [7]

Clc1cc(Cl)c(Cl)c(Cl)c1Cl
inactive: [1] | [8] | [3] | [4] | [5] | [7]

CC(=O)c1ccccc1O
inactive: [1] | [8] | [3] | [4] | [6]

CC1=C(O)C(=O)C(C)O1 (stereo not drawn)
inactive: [1] | [2] | [8] | [6] | [9] | [7]

c1ccc2cnccc2c1
inactive: [1] | [2] | [3] | [7]

C=C(C)C1CC=C(C)C(OC(C)=O)C1 (stereo not drawn)
inactive: [1] | [8] | [4]

Cc1c(C(=O)c2c[nH]n(C)c2=O)ccc(S(C)(=O)=O)c1C1=NOCC1
inactive: [1] | [8] | [3] | [4] | [6] | [9] | [7]

O=C(O)CC(C(=O)O)S(=O)(=O)O (stereo not drawn)
inactive: [1] | [8] | [3] | [9] | [7]

CC(C)CCCCCOC(=O)CS
inactive: [1] | [2] | [3] | [5] | [6] | [9]

Nc1ccnc(=O)[nH]1
inactive: [1] | [2] | [8] | [5] | [9] | [7]

CC1CC(=O)CC(C)(C)C1 (stereo not drawn)
inactive: [1] | [8] | [4] | [6] | [9] | [7]

C=CC(C)(CCC=C(C)C)OC(=O)C=Cc1ccccc1 (stereo not drawn)
inactive: [1] | [2] | [3] | [4] | [5] | [9]

N#Cc1ccc(C2CCCc3cncn32)cc1 (stereo not drawn)
inactive: [1] | [2] | [8] | [6] | [9] | [7]

CCCCCCO
inactive: [2] | [8] | [3] | [4] | [5]

Reference: PubChem BioAssay (EPA / NIEHS)
